Source: PubChem BioAssay (Tox21)
Values joined by “and” are separate entries in the source; they are usually repeats but may differ in a detail not shown here. Equal entries are not always repeated. Records with an inconclusive call do not appear. Active and inactive are the calls of the source. Unless noted, the call rests on the fitted dose curve; in most records, active means well fitted curve in the direction sought with a large enough effect in the repeat runs; inconclusive means weak or mixed curves; inactive means flat fitted curve, though single readings scatter.

Tests used:
[1] = qHTS assay to test for compound auto fluorescence at 535 nm (green) in HEK293 cells (AID 720680); conditions: green autofluorescence 485/535 nm; series mostly up to 91.3 µM
[2] = qHTS assay to test for compound auto fluorescence at 460 nm (blue) in HEK293 cell free culture (AID 720681); conditions: cell-free medium, autofluorescence 405/460 nm (blue); series mostly up to 91.3 µM
Summary of the method: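 Test compounds were pinned into cell-free culture medium (DMEM with 10% FBS) and fluorescence was read directly at Ex/Em 405/460 nm. Signals were expressed as fluorescence equivalents of triamterene, with DMSO vehicle as control.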

[3] = qHTS assay to test for compound auto fluorescence at 535 nm (green) in HEK293 cell free culture (AID 720682); conditions: cell-free medium, green autofluorescence 485/535 nm, hits give high values; series mostly up to 91.3 µM
Summary of the method: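 Intrinsic compound fluorescence is measured in culture medium containing 10% FBS, with excitation at 485 nm and detection at 535 nm, referenced to fluorescein.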

[4] = qHTS assay to test for compound auto fluorescence at 590 nm (red) in HEK293 cell free culture (AID 720683); conditions: cell-free medium autofluorescence, Ex540/Em590 red; series mostly up to 91.3 µM
Summary of the method: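 Tox21 10K library compounds were pinned into cell-free DMEM with 10% FBS and fluorescence was read at excitation 540 nm. Activity is expressed as Rose Bengal sodium equivalency.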

[5] = qHTS assay to test for compound auto fluorescence at 590 nm (red) in HepG2 cell free culture (AID 720684); conditions: cell-free medium autofluorescence, red 540/590 nm; series mostly up to 91.3 µM
Summary of the method: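 Readout: intrinsic compound fluorescence at 590 nm emission after 540 nm excitation, scaled to Rose Bengal sodium. Matrix was cell-free MEM with 10% FBS; DMSO vehicle wells served as control.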

[6] = qHTS assay to test for compound auto fluorescence at 460 nm (blue) in HepG2 cell free culture (AID 720685); conditions: Cell-free culture medium, blue autofluorescence 405/460 nm; series mostly up to 91.3 µM
Summary of the method: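 Cell-free plates of MEM plus 10% FBS received 23 nL compound or DMSO vehicle; blue-channel (405/460 nm) intensity scored against triamterene as reference fluorophore.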

[7] = qHTS assay to test for compound auto fluorescence at 535 nm (green) in HepG2 cell free culture (AID 720686); conditions: Cell-free medium, green autofluorescence 485/535 nm; series mostly up to 91.3 µM
[8] = qHTS assay to test for compound auto fluorescence at 460 nm (blue) in HepG2 cells (AID 720687); conditions: autofluorescence 405/460 nm, 1 h; series mostly up to 91.3 µM
Summary of the method: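 Cells (2,000/well in MEM with 10% FBS) attached overnight at 37 C, then were exposed to compound or DMSO for 1 hr at 37 C, 5% CO2. Fluorescence read at Ex/Em 405/460 nm, expressed as triamterene-equivalent signal.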

[9] = molecular target: Glucocorticoid receptor (Homo sapiens) (UniProt P04150); assay: qHTS assay to identify small molecule agonists of the glucocorticoid receptor (GR) signaling pathway (AID 720691; active means well fitted activation curve with a large enough effect in the signal ratio in the repeat runs, not every such curve was filed as active; the % refers to the signal ratio); conditions: GR-bla HeLa, beta-lactamase reporter ratio, 18 h; series mostly up to 62.4 µM
Sequence of Glucocorticoid receptor (Homo sapiens) (P04150 whole entry, looked up): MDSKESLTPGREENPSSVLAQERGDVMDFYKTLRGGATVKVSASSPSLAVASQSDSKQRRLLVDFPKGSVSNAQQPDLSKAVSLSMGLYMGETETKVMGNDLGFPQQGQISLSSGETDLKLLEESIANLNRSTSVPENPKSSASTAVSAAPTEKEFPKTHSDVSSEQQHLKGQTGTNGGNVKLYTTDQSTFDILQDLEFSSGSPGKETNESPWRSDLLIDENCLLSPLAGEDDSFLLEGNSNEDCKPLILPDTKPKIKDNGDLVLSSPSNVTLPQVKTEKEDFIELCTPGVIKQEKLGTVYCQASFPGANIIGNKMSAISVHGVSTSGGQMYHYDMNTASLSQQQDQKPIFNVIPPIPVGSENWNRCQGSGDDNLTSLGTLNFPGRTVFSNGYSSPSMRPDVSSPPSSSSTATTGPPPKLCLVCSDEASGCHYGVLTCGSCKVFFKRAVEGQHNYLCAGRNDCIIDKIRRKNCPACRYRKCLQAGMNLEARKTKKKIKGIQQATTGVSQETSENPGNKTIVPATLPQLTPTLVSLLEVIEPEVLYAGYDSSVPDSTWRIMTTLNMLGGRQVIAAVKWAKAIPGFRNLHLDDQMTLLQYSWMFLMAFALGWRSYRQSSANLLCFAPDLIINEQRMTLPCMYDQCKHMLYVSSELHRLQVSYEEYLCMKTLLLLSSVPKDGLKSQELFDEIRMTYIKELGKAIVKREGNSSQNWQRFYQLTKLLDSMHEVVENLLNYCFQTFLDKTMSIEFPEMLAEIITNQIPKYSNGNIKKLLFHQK
Summary of the method: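 Cells: GR-bla HeLa, endogenous GR with stably integrated GRE-beta-lactamase reporter. Treatment 18 h, 37 C, compounds delivered in DMSO. Detection via LiveBLAzer B/G FRET substrate, 2 h RT, fluorescence intensity.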

[10] = molecular target: Glucocorticoid receptor (Homo sapiens) (UniProt P04150); assay: qHTS assay to identify small molecule antagonists of the glucocorticoid receptor (GR) signaling pathway (AID 720692; active means well fitted inhibition curve with a large enough effect in the signal ratio in the repeat runs, not every such curve was filed as active; the % refers to the signal ratio; further: potency means the concentration at half of the fitted maximal effect); conditions: GR-bla HeLa, beta-lactamase FRET ratio, dexamethasone-stimulated, 18 h; series mostly up to 58.5 µM
Summary of the method: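 Quantitative HTS in antagonist format: HeLa cells expressing endogenous GR and a stably integrated GRE-bla reporter, stimulated with 5 nM dexamethasone (final) alongside test compounds for 18 h.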

Measured: Potency

Nc1ccccc1C(=O)OC/C=C/c1ccccc1
inactive: all assays above

CCC(C)c1cc([N+](=O)[O-])cc([N+](=O)[O-])c1OC(=O)C=C(C)C (centres undefined)
active: [10] 19.5 µM
inactive: all other assays above

N#CCCSCCC#N
inactive: all assays above

O=C(CCl)C(Cl)Cl
active: [10] 35 µM
not listed: [9]
inactive: all other assays above

CCOP(=S)(OCC)OC(Cl)C(Cl)(Cl)Cl (centres undefined)
inactive: all assays above

C[C@]12CC[C@@H]3c4ccc(OC(=O)N(CCCl)CCCl)cc4CC[C@H]3[C@@H]1CC[C@@H]2O
inactive: all assays above

CC(C)CC(C)N (centres undefined)
inactive: all assays above

CC(Cc1ccc(C(C)(C)C)cc1)CN1C[C@@H](C)O[C@@H](C)C1 (some centres undefined)
inactive: all assays above

CCCCCCCCCCCCBr
inactive: all assays above

ClC1=C(Cl)[C@]2(Cl)[C@H]3[C@H]([C@H]4C=C[C@H]3C4)[C@@]1(Cl)C2(Cl)Cl
active: [10] 49 µM
inactive: all other assays above

CCCCOCN(C(=O)CCl)c1c(CC)cccc1CC
active: [10] 21.9 µM
inactive: all other assays above

FC(F)(F)c1cccc(C2=CCN(CCc3ccc4ccccc4c3)CC2)c1
inactive: all assays above

O=c1ssc(Cl)c1Cl
active: [10] 43.6 µM
inactive: all other assays above

O=C(NC(=O)c1c(F)cccc1F)Nc1cc(Cl)c(OC(F)(F)C(F)F)c(Cl)c1
not listed: [9]
inactive: all other assays above

Nc1ccc(Cc2ccc(N)c(Cl)c2)cc1Cl
active: [10] 42.2 µM
inactive: all other assays above

O=C/C(Cl)=C(/Cl)C(=O)O
active: [10] 48.9 µM and 49 µM
not listed: [9]
inactive: all other assays above

CC[C@H](C)[C@H]1O[C@]2(C=C[C@@H]1C)C[C@@H]1C[C@@H](C/C=C(\C)[C@@H](O[C@H]3C[C@H](OC)[C@@H](O[C@H]4C[C@H](OC)[C@@H](O)[C@H](C)O4)[C@H](C)O3)[C@@H](C)/C=C/C=C3\CO[C@@H]4[C@H](O)C(C)=C[C@@H](C(=O)O1)[C@]34O)O2
active: [10] 23.9 µM
inactive: all other assays above

O=C(O)C1C2CCC(O2)C1C(=O)O (centres undefined)
inactive: all assays above

C[C@H]1CC[C@@H]2[C@@H](C)[C@H]3[C@H](C[C@H]4[C@@H]5CC=C6CC(O[C@@H]7O[C@H](CO)[C@H](O)[C@H](O[C@@H]8O[C@H](CO)[C@@H](O)[C@H](O)[C@H]8O)[C@H]7O[C@H]7O[C@@H](C)[C@H](O)[C@@H](O)[C@H]7O)CC[C@]6(C)[C@H]5CC[C@]34C)N2C1 (some centres undefined)
inactive: all assays above

c1ccc(OCC2CO2)cc1 (centres undefined)
inactive: all assays above

Oc1c(Br)c(Br)c(Br)c(Br)c1Br
active: [10] 13.9 µM
inactive: all other assays above

O=C1c2ccccc2C(=O)C1C(=O)C(c1ccccc1)c1ccc(Cl)cc1 (centres undefined)
active: [10] 12.3 µM
inactive: all other assays above

CCOC(=O)CC(=O)CCl
not listed: [10]
inactive: all other assays above

C=CC(=O)OCCCCOC(=O)C=C
active: [10] 24.5 µM
inactive: all other assays above

CN(C)c1ccc(N=Nc2ccccc2)cc1
inactive: all assays above

c1ccc(Nc2ccc3ccccc3c2)cc1
inactive: all assays above

O=C(CCCN1CCC2(CC1)C(=O)NCN2c1ccccc1)c1ccc(F)cc1
inactive: all assays above

Cc1cc(C(C)(C)c2cc(C)c(O)c(C)c2)cc(C)c1O
active: [10] 4.74 µM
not listed: [9]
inactive: all other assays above

CC(C)CC(C)(c1ccc(O)cc1)c1ccc(O)cc1
active: [10] 19.5 µM
not listed: [4] | [9]
inactive: all other assays above

CC(c1ccc(O)cc1)c1ccc(O)cc1
not listed: [9]
inactive: all other assays above

S=C=Nc1cccc2ccccc12
active: [10] 17.2 µM
not listed: [4] | [9]
inactive: all other assays above

c1ccc2c(c1)OCC(C1=NCCN1)O2 (centres undefined)
not listed: [4] | [9] | [10]
inactive: all other assays above

CCCCCCCCCCCCCCCC[n+]1ccccc1
not listed: [4] | [9] | [10]
inactive: all other assays above

CNC(C)Cc1ccc2c(c1)OCO2 (centres undefined)
not listed: [4] | [9] | [10]
inactive: all other assays above

O=c1[nH]c2ccccc2n1CCCN1CCC(n2c(=O)[nH]c3cc(Cl)ccc32)CC1
not listed: [4] | [10]
inactive: all other assays above
